Assay [1] can be described thus: qHTS profiling for inhibitors of Plasmodium falciparum proliferation (AID 504749).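 On activity, negative = inhibition: 0% = DMSO vehicle and full inhibition = artemisinin control.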 On all read-outs here: nearly all actives have a fitted effect of over 60% in size. The following applies: P. falciparum in erythrocytes, SYBR Green DNA, 72 h; for activity, negative = inhibition: at 28.7 µM (top of the series). Put shortly:
(§1)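 SYBR Green fluorescence (ex 485 nm, em 535 nm) reports parasite DNA after 72 h compound exposure of infected red cells at 0.3% parasitemia, 2.5% hematocrit; signal normalized to 0.29 uM artemisinin and vehicle wells.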
On the technique in general: In qHTS, concentration-response curves come from the screen itself.

The next assay relates to 3D7. The description is as above. As to conditions: P. falciparum in erythrocytes, SYBR Green DNA, 72 h; series mostly up to 28.7 µM. Put shortly: as §1
Another assay deals with 7G8. The assay is described as above. As to conditions: P. falciparum in erythrocytes, SYBR Green DNA, 72 h; series mostly up to 28.7 µM. Put shortly: as §1
Another assay has as its system AA1029. Described as above. The following applies: P. falciparum in erythrocytes, SYBR Green DNA, 72 h; series mostly up to 28.7 µM. The method, boiled down: as §1
For a further assay, the system named is AS120. The assay is described as above. The following applies: P. falciparum in erythrocytes, SYBR Green DNA, 72 h; series mostly up to 28.7 µM. Put shortly: as §1
A further assay concerns ATS189. The description is as above. As to conditions: P. falciparum in erythrocytes, SYBR Green DNA, 72 h; series mostly up to 28.7 µM. Put shortly:
as §1

In the next assay the test system is ATS95. Described as above. The following applies: P. falciparum in erythrocytes, SYBR Green DNA, 72 h; series mostly up to 28.7 µM. The method, boiled down:
as §1

For a further assay, the system named is C2A. The assay is described as above. The following applies: P. falciparum in erythrocytes, SYBR Green DNA, 72 h; series mostly up to 28.7 µM. The method, boiled down: as §1
For a further assay, the system named is CP185. The assay is described as above. As to conditions: P. falciparum in erythrocytes, SYBR Green DNA, 72 h; series mostly up to 28.7 µM. Put shortly: as §1
For the next assay, the system named is CP191. Described as above. The following applies: P. falciparum in erythrocytes, SYBR Green DNA, 72 h; series mostly up to 28.7 µM. Put shortly:
as §1

A further assay relates to CP192. Described as above. As to conditions: P. falciparum in erythrocytes, SYBR Green DNA, 72 h; series mostly up to 28.7 µM. The method, boiled down:
as §1

The test system of the next assay is CP194. Described as above. The following applies: P. falciparum in erythrocytes, SYBR Green DNA, 72 h; series mostly up to 28.7 µM. The method, boiled down: as §1
For another assay, the system named is CP201. The description is as above. The following applies: P. falciparum in erythrocytes, SYBR Green DNA, 72 h; series mostly up to 28.7 µM. Put shortly: as §1
The subject of another assay is CP203. Described as above. The following applies: P. falciparum in erythrocytes, SYBR Green DNA, 72 h; series mostly up to 28.7 µM. The method, boiled down:
as §1

Another assay relates to CP211. The description is as above. The following applies: P. falciparum in erythrocytes, SYBR Green DNA, 72 h; series mostly up to 28.7 µM. Put shortly: as §1
The subject of a further assay is CP215. The description is as above. As to conditions: P. falciparum in erythrocytes, SYBR Green DNA, 72 h; series mostly up to 28.7 µM. Put shortly: as §1
The test system of another assay is CP217. The description is as above. The following applies: P. falciparum in erythrocytes, SYBR Green DNA, 72 h; series mostly up to 28.7 µM. Put shortly: as §1
The test system of the next assay is CP237. The assay is described as above. The following applies: P. falciparum in erythrocytes, SYBR Green DNA, 72 h; series mostly up to 28.7 µM. Put shortly:
as §1

Assay [2] in a line: qHTS drug screen for cell cycle checkpoint inhibitors in PARPi-resistant BRCA-mutant ovarian cancer cell lines. (AID 1963452; calls by dose curve). As to conditions: PEO1/OlaR viability, CellTiter-Glo luminescence, 96 h; for Z-AUC: stronger effect = lower value. The method, boiled down:
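PEO1, PEO4 and PEO1/OlaR ovarian cancer cells, 600 per well, exposed 96 h at 37C to a dilution series. Viability read by CellTiter-Glo luminescence, normalized to DMSO and empty wells; activity summarized as Z-AUC.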

Assay [3] in a line: qHTS for identification of novel therapeutic agents for treatment of microphthalmiaassociated transcription factor (MiT) renal cell carcinoma (RCC) (AID 1963991; calls by dose curve). As to conditions: CellTiter-Glo, 48 h; for Potency: active = Z-AUC below -0.8 in all three lines; for z-score: stronger effect = lower value. Put shortly: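 Three TFE3-fusion RCC lines (UOK109, UOK124, UOK145), 500 cells/well in complete medium, were treated with MIPE 4.0 compounds for 48 hours at 37 C. Viability was by CellTiter-Glo luminescence, normalized to DMSO (100%) and empty wells (0%); curves fitted over 11 concentrations.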

The mark [4] stands for this setting: measured here: PEO1 parental Z-AUC.
Setting [5] is: TFE3-RCC UOK109 viability, measured here: UOK109 Z-AUC.
[6] abbreviates: TFE3-RCC viability, measured here: UOK124 Z-AUC.
Where [7] appears, read: TFE3-RCC viability, measured here: UOK145 Z-AUC.

SMILES strings stand for the structures. Values joined by “and” are separate entries in the source; they are usually repeats but may differ in a detail not shown here. Equal entries are not always repeated. Inconclusive results are not listed. Active and inactive are the calls of the source. Unless noted, the call rests on the fitted dose curve; in most records, active means well fitted inhibition curve with a large enough effect; inconclusive means small, poorly fitted or top-dose-only effect; inactive means flat fitted curve, though single readings scatter.
Potency means the concentration at half of the fitted maximal effect.

For `Nc1ccn([C@@H]2O[C@H](CO)[C@H](O)C2(F)F)c(=O)n1`, the Potency was 5620 nM (active) in assay [1] (parasite line A); 316 nM (active) in assay [1] (parasite line B); 3.16 µM (active) with 3D7; 2.82 µM (active) in the assay on 7G8; 1.58 µM (active) with AA1029; 3.55 µM (active) in the assay on AS120. For the same compound, the Potency in the assay on ATS189 is 3.98 µM (active); with ATS95, 5.62 µM (active); in the assay on C2A, 3.98 µM (active); with CP185, 5.62 µM (active); in the assay with CP191 it was 1.41 µM (active); with CP192 it was 6.01 µM (active). Also, the Potency in the assay on CP194 is 6.75 µM (active); in the assay with CP201, 2.13 µM (active); in the assay with CP203, 2.69 µM (active); in the assay with CP211 it was 2.39 µM (active); with CP215 it was 6.01 µM (active); in the assay with CP217, 4.47 µM (active). In the assay on CP237, the Potency is 3.55 µM (active).

Regarding `C=CCn1c(=O)c2cnc(Nc3ccc(N4CCN(C)CC4)cc3)nc2n1-c1cccc(C(C)(C)O)n1`, the values for the Potency in assay [2] and in assay [3] (TFE3-RCC UOK109 viability) were 138 nM (active) and 235 nM (active), respectively. For the same compound, the Z-AUC in assay [2] (setting [4]) was -1.63; in assay [2] (measured here: PEO4 Z-AUC) it was -1.42. The z-score in assay [3] (setting [5]) is -1.89; in assay [3] (setting [6]), -1.72; in assay [3] (setting [7]), -2.1.

For the compound `Cc1cccc(C=NNc2cc(N3CCOCC3)nc(OCCc3ccccn3)n2)c1`, the Potency in [3] (TFE3-RCC UOK109 viability) is 118 nM (active). Besides, the z-score is -0.897 in assay [3] (setting [5]), -1.42 in [3] (setting [6]) and -0.962 in assay [3] (setting [7]).

`CC[C@@]1(O)C(=O)OCc2c1cc1n(c2=O)Cc2cc3cc(O)ccc3nc2-1`: the Potency in assay [2] was 38.9 nM (active); in assay [3] (TFE3-RCC UOK109 viability) it was 1480 nM (active). Besides, the Z-AUC is -3.38 in assay [2] (setting [4]) and -2.58 in assay [2] (measured here: PEO4 Z-AUC). Also, the z-score is -0.967 in assay [3] (setting [5]), -1.78 in assay [3] (setting [6]) and -2.02 in assay [3] (setting [7]).

For `COC(=O)C[C@](O)(CCCC(C)(C)O)C(=O)O[C@@H]1C(OC)=C[C@]23CCCN2CCc2cc4c(cc2[C@H]13)OCO4`, the Potency in assay [2] is 436 nM (active); in [1] (parasite line A) it was 25.1 nM (active); in assay [1] (parasite line B), 25.1 nM (active); in the assay on 3D7, 0.0251 µM (active); in the assay with 7G8, 0.0112 µM (active); with AA1029, 0.0251 µM (active). The Potency in the assay on AS120 is 0.0158 µM (active); in the assay with ATS189, 0.0316 µM (active); in the assay on ATS95, 0.0282 µM (active); in the assay with C2A, 0.0224 µM (active); in the assay with CP185, 0.0355 µM (active); with CP191 it was 0.0282 µM (active). Also, the Potency in the assay on CP192 was 0.0269 µM (active); with CP194, 0.0379 µM (active); with CP201, 0.0426 µM (active); in the assay on CP203 it was 0.0338 µM (active); in the assay on CP211 it was 0.0301 µM (active); with CP215 it was 0.0338 µM (active). The figures for the Potency in the assay on CP217 and in the assay on CP237 were 0.0316 µM (active) and 0.0158 µM (active), respectively. The figures for the Z-AUC in assay [2] (setting [4]) and in assay [2] (measured here: PEO4 Z-AUC) were -2.08 and -2.6, respectively. For the same compound, the z-score amounted to 0.959 in assay [3] (setting [5]), 0.544 in assay [3] (setting [6]) and 0.67 in [3] (setting [7]).

On to `Nc1ccn([C@@H]2CS[C@H](CO)O2)c(=O)n1`, for which the figures for the Z-AUC in assay [2], in assay [2] (setting [4]) and in assay [2] (measured here: PEO4 Z-AUC) were -0.72 (inactive), -0.233 and -0.547, respectively. Further, the z-score was -0.159 in assay [3] (setting [5]), 0.923 in assay [3] (setting [6]) and 0.391 in assay [3] (setting [7]). The activity, negative = inhibition in assay [1] (parasite line A) was 3.35% (inactive) and 3.28% (inactive); in [1] (parasite line B), 12% (inactive) and -4.61% (inactive). Besides, the Potency result in the assay on 3D7, in the assay with 7G8, in the assay on AA1029, in the assay with AS120, in the assay on ATS189 and in the assay on ATS95 was “inactive” throughout. For the same compound, the Potency entry with C2A, in the assay on CP185, in the assay on CP191, with CP192, in the assay on CP194 and in the assay with CP201 was “inactive” throughout. Moreover, the Potency entry in the assay with CP203, with CP211, in the assay on CP215, in the assay with CP217 and in the assay with CP237 was “inactive” each time.

Values taken from PubChem BioAssay (NCATS).
